Experimental data reported in the supplement of paper PMC7801607.

tested on: Plasmodium berghei ANKA liver stage in HepG2-A16-CD81; test: % inhibition of liver stage parasite viability (luciferase); higher = more inhibition; settings: 5 µM; 48 h
Protocol: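 Single-concentration screen of the MMV Pandemic Response Box. P. falciparum NF54 asexual blood stages: pLDH assay, 72 h at 37 °C, 2 and 20 µM, n=2. Stage IV/V gametocytes (NF54): luciferase reporter (NF54-Pfs16-GFP-Luc, 48 h), ATP bioluminescence (24 h) and PrestoBlue (48 h) at 1 and 5 µM, n=1. P. berghei liver stage (luciferase in HepG2-A16-CD81, 48 h post infection) at 5 µM, n=4. All normalised to DMSO and kill controls as % inhibition.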

SMILES	% inhibition of liver stage parasite viability [%]
N#CCN1C(=O)COc2cc(F)c(N3C(=O)c4ccccc4C3=O)cc21	14.6
Nc1nc(N)c2c(Sc3ccccc3)cccc2n1	48.9
OC1O[C@H](CSc2ccc(F)cc2)[C@@H](O)[C@H]1O (stereo not given in full)	31.6
CC[C@@H](CO)NCCN[C@@H](CC)CO	32.9
COC1CC2CCC(C)C(O)(O2)C(=O)C(=O)N2CCCCC2C(=O)OC(C(C)CC2CCC(OCCO)C(OC)C2)CC(=O)C(C)/C=C(\C)C(O)C(OC)C(=O)C(C)CC(C)/C=C/C=C/C=C/1C (stereo not given)	0.0625
COc1cc(NC(=O)CN2C(=O)NC(c3ccccc3)(c3ccccc3)C2=O)cc(OC)c1	9.85
CN(C)[C@@H]1C(=O)C(C(N)=O)=C(O)[C@@]2(O)C(=O)C3=C(O)c4c(O)c(NC(=O)CN5CCCC5)cc(F)c4C[C@H]3C[C@@H]12	-4.53
Cc1ccc(S(=O)(=O)Nc2cccc3cccnc23)cc1	27.6
Cc1ncc([N+](=O)[O-])n1CC(C)O (stereo not given)	13.9
CCNC(=O)Nc1cc(-c2ccccc2)c(-c2cncc(C(=O)O)c2)cn1	41.3
Oc1c(C(Nc2ccccn2)c2ccccc2)ccc2cccnc12 (stereo not given)	12.4
NC(=O)c1cnc2ccc(S(=O)(=O)c3ccccc3)cc2c1Nc1ccc(O)cc1	53.1
CCCCCCCc1[nH]c2ccccc2c(=O)c1O	72.5
COc1ccc2sc3c(c2c1)NC(C)CNC3=O (stereo not given)	-51.9
C=CCc1cc(Cc2cnc(N)nc2N)cc(OC)c1O	68.4
O=C(Nc1ccccc1)N(Cc1cc(Br)ccc1O)c1ccc(F)cc1	17.9
NC(=O)c1[nH]c2ccc(S(N)(=O)=O)cc2c1-c1ccccc1	21.9
CC(C)Cn1c(=O)n(C)c(=O)c2c(-c3cncn3C)n(Cc3cccc4ccccc34)nc21	-8.38
NC(=O)[C@@H]1CC[C@@H]2CN1C(=O)N2OS(=O)(=O)O	12.2
CC(Cc1ccccc1)C(=O)Nc1ccc(Cl)cc1C(=O)O (stereo not given)	8.73

SMILES	% inhibition of liver stage parasite viability [%]
CC(Oc1ccc(Cl)cc1Cl)C(=O)NCc1ccc2c(c1)OCO2 (stereo not given)	7.01
O=[N+]([O-])/C(Br)=C/c1ccc(Br)o1	15.9
C=CCN(C(=O)OCc1ccc([N+](=O)[O-])cc1)C1CCN(CC[C@](C)(CN(C)S(=O)(=O)c2ccccc2)c2ccccc2)CC1	42.2
COC(=O)Nc1nc2c(C)cccc2[nH]1	3.06
O=C(O)COc1cccc2c1CC[C@](O)(COC(=O)N(c1ccccc1)c1ccccc1)C2	13.6
CCCC(=O)OCCc1ccccc1	-8.54
CCCCCCC1c2ccc(O)cc2Oc2cc(O)ccc21	42.4
O=C(Nc1nnc(-c2ccc(Cl)cc2)o1)c1ccc(F)cc1	63.4
COc1ccc(C(C)(C)C)cc1NC(=O)C(=O)c1ccc(OCCN2CCOCC2)c2ccccc12	15.1
Cc1cc(C2CCCCC2)n(O)c(=O)c1	14.2
COc1ccc(CNC(=O)C2CCN([C@H](C)c3cccc4ccccc34)CC2)cc1	19.6
COc1cc(NCc2ccc3nc(N)nc(N)c3c2C)cc(OC)c1OC	69.1
CSc1ccc2c(c1)C(N1CCN(C)CC1)Cc1ccccc1S2 (stereo not given)	23
NCc1ccc(S(N)(=O)=O)cc1	19.8
COc1cc(Cc2cnc(N)nc2N)cc(OC)c1OC	66.4
COc1ccc(NC(=O)c2cc3ccccn3n2)cc1	-110
O=C(CP(=O)(O)O)NCCc1cccc(Oc2ccccc2)c1	27.3
COc1ccc(C2CNC(=O)C2)cc1OC1CCCC1 (stereo not given)	29.1
CC1(C)C[C@H]1C(=O)N/C(=C\CCCCSC[C@@H](N)C(=O)O)C(=O)O	12.4
Cc1nc(-c2ccc(C3N(C)c4ccc(F)cc4C(=O)N3c3ccccc3)s2)cs1 (stereo not given)	31.9
